# Measurements as given in PubChem BioAssay (EPA / NIEHS).
# Active and inactive are the calls of the source. The calls were made as follows: active = hit-call score of the fitted dose curve at least 0.9, where 1 is the maximum; inactive = score below 0.9.
# Target: Nuclear respiratory factor 1 (Homo sapiens) (UniProt Q16656)
# Experiment: ATG_NRF1_CIS: Attagene CIS-FACTORIAL HepG2 Assay for human Nuclear Respiratory Factor 1 (NRF1) Orphan Gene (AID 2282987)
# Conditions: HepG2 NRF1 cis-element reporter, Attagene multiplex; actives raise or lower the signal
# Description: ATG_CIS is a cell-based, multiplexed-readout assay that uses HepG2, a human liver cell line, with measurements taken at 24 hours after chemical dosing in a 24-well plate.ATG_NRF1_CIS is one of 52 assay component(s) measured or calculated from the ATG_CIS assay. It is designed to make measurements of mRNA induction, a form of inducible reporter, as detected with fluorescence intensity signals by Reverse transcription polymerase chain reaction (RT-PCR) and Capillary electrophoresis technology.Data from the assay component ATG_NRF1_CIS was analyzed into 1 assay endpoint. This assay endpoint, ATG_NRF1_CIS, was analyzed with bidirectional fitting relative to DMSO as the negative control and baseline of activity. Using a type of inducible reporter, measures of mRNA for gain or loss-of-signal activity can be used to understand the reporter gene at the transcription factor-level as they relate to the gene NRF1. Furthermore, this assay endpoint can be referred to as a primary readout, because this assay has produced multiple assay endpoints where this one serves a reporter gene function. To generalize the intended target to other relatable targets, this assay endpoint is annotated to the dna binding intended target family, where the subfamily is nuclear respiratory factors.
# Human liver HepG2 cells are transiently transfected with multiple reporter transcription units (MRTUs) in 6-well plates using FuGene 6 reagent (Roche; 3 ml FuGene/1 mg DNA). The MRTU constructs are regulated by a cis-regulating element (promoter). […] A major difference between the CIS and TRANS system is that in CIS activities of endogenous TFs are measured, whereas the TRANS assay evaluates changes in activities of exogenous, chimeric NR-Gal4 proteins. […] At the end of 24 hour incubation, total RNA was isolated using TriZol reagent (Invitrogen). The isolated RNA is then reverse-transcribed using oligo(dT) primer and Mo-MLV reverse transcriptase (Invitrogen) with DNAse I (Ambion) treatment for 30 min. The one-tenth of the produced cDNA was amplified by PCR using Taq DNA polymerase (Invitrogen) and two reporter sequence-specific primers. The PCR products were fluorescently labeled by primer extension with 6-arboxyfluorescein (6-FAM) 5'-labeled reporter sequence-specific primer (2 min at 95 C, 20 s at 68 C and 10 min at 72 C) and these products were digested with 5U of HpaI (New England Biolabs) for 2h at 37 C. The fragments were purified using Qiaquick PCR columns (Qiagen), analyzed on an ABI 3130xL genetic analyzer (Applied Biosystems) with peak positions identified by using a set of X-rhodamine (ROX)-labeled MapMarker1000 molecular weight standards (BioVentures). The raw capillary electrophoresis data was processed using Attagraph software (Attagene).
# Nuclear respiratory factor 1 (Homo sapiens), sequence (Q16656 whole entry, looked up): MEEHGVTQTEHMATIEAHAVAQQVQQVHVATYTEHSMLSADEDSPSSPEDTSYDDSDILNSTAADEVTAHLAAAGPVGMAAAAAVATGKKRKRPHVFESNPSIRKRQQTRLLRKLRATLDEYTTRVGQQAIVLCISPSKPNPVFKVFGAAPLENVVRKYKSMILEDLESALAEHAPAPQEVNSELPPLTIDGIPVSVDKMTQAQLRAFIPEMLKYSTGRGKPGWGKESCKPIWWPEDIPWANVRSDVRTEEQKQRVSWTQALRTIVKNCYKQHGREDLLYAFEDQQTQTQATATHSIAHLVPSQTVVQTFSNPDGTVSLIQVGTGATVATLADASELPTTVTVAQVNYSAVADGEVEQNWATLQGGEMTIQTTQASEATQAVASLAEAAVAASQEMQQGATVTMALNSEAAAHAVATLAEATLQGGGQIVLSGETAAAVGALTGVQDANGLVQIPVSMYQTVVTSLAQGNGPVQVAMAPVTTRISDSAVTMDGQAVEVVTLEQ
row,Structure (SMILES),outcome
1,Cc1oc(-c2ccccc2)nc1CCOc1cccc2c1ccn2CCC(=O)O,inactive
2,C=CCOC(=O)c1ccccc1C(=O)OCC=C,inactive
3,Cc1ccc(Cl)cc1,inactive
4,Nc1ccc2c(c1)C(=O)c1ccccc1C2=O,inactive
5,CCCCC(CC)COC(=O)CC(C(=O)OCC(CC)CCCC)S(=O)(=O)O (stereo not given),inactive
6,CCCCc1ccc2c(n1)[C@@H](c1ccc(OC)cc1C[C@H](C)C(=O)O)[C@H](C(=O)O)[C@H]2c1ccc2c(c1)OCO2,inactive
7,CCCCCCCCCCCC(=O)OC,inactive
8,FC(F)(F)C(F)(F)C(F)(F)C(F)(F)C(F)(F)C(F)(F)CCI,inactive
9,CCCCCCC(=O)OCC,inactive
10,C1CCC(SSC2CCCCC2)CC1,inactive
11,COc1ccc(S(=O)(=O)N2C(=O)[C@@](c3ccccc3OC)(N3C[C@H](O)C[C@H]3C(=O)N(C)C)c3cc(Cl)ccc32)c(OC)c1,inactive
12,Cc1nc(C)nc(N2C[C@@H](C)N(c3ccnc([C@@H](C)O)n3)[C@@H](C)C2)n1,inactive
13,O=c1c(O)c(-c2ccc(O)c(O)c2)oc2cc(O)cc(O)c12,inactive
14,Clc1cc(Cl)c(Cl)cc1Cl,inactive
15,Nc1ccc(S(=O)(=O)c2ccc(N)cc2)cc1,inactive
16,Oc1ccc2c(c1)OC[C@@H](N1CCC(O)(c3ccc(F)cc3)CC1)[C@H]2O,inactive
17,CNCc1cc(F)ccc1Oc1ccc(Cl)c(Cl)c1,inactive
18,OC[C@@H](O)[C@@H](O)[C@H](O)[C@H](O)CO,inactive
19,Cc1cccc(C)c1O,inactive
20,Cc1c(C(=O)O)c(O)cc2c1C(=O)c1c(O)c([C@@H]3O[C@H](CO)[C@@H](O)[C@H](O)[C@H]3O)c(O)c(O)c1C2=O,inactive

row,Structure (SMILES),outcome
1,Cc1ccc2ncccc2c1,inactive
2,NS(=O)(=O)c1cc2c(cc1Cl)NCNS2(=O)=O,inactive
3,COc1cccc2c1C(=O)c1c(O)c3c(c(O)c1C2=O)C[C@@](O)(C(=O)CO)C[C@@H]3O[C@H]1C[C@H](N)[C@H](O)[C@H](C)O1,inactive
4,CC(=O)OC/C=C(\C)CCC=C(C)C,inactive
5,C[Si]1(C)O[Si](C)(C)O[Si](C)(C)O[Si](C)(C)O1,inactive
6,Cc1nc(-c2ccc3c(c2)CCN(CCC2CCC(NC(=O)/C=C/c4ccc(F)cc4)CC2)CC3)no1 (stereo not given),inactive
7,CC(C)c1ccc(C(=O)N=C(N)N)cc1S(C)(=O)=O,inactive
8,COc1cc(-c2nc(NC(=O)c3cc4cc(C)cc(C)c4n3CC(=O)O)sc2CCC2CCCCC2)c(OC)cc1Cl,inactive
9,COCCOC[C@H](CC1(C(=O)NC2CCC(C(=O)O)CC2)CCCC1)C(=O)Oc1ccc2c(c1)CCC2 (stereo not given in full),inactive
10,NCCO,inactive
11,COc1cc(C=O)ccc1O,inactive
12,CCCCCCCCCCC,inactive
13,NC(=O)Cn1c(=O)cc(CCN2CCN(c3nccc4sccc34)CC2)c2ccc(F)cc21,inactive
14,CCCCOC(=O)CCCCCCCCC(=O)OCCCC,inactive
15,Cc1cccc([N+](=O)[O-])c1C,inactive
16,CCCCCC(=O)O,inactive
17,CC=Cc1ccc(O)c(OC)c1,inactive
18,CCOC(=O)CCC(=O)OCC,inactive
19,CCCCCCCC=O,inactive
20,O=C(OCCCCCOC(=O)c1ccccc1)c1ccccc1,inactive
